The test system of this assay is VDR:RXRa (NR concentration 270 nM, RXRa partner concentration 90 nM). The experiment in a line: PBM binding z-score (relative to random genomic background probes); higher = stronger binding; sequences stand for … in GC…GCGATTGACAGCGTAGAATGAAGG
The method, then: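 Protein-binding microarray (Agilent 4x180K custom design, double-stranded 60-nt probes: 5' GC cap, 34-nt variable region, 24-nt constant primer region; full probe sequence given). Purified or IVT nuclear receptor:RXRα heterodimers (3:1 NR:RXRα, mostly 270:90 nM) or homodimers were incubated for 1 h in PBS with 2% milk and no ligand, then detected with Alexa488 antibodies. Fluorescence from o1-orientation probes (~5 replicates averaged) was converted to z-scores against 500 random hg19 background probes. Variable regions are seed direct-repeat (DR0–DR5) sites, all their single-nucleotide variants and half-site ablations.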
CCGACGGGGGCAAAGGTTACCATACTCAGTACGA returned a PBM binding z-score of 5.11.
The sequence CAAACTAGGTCAAGGTCTAAGTCGGTTTGTGCCA returned a PBM binding z-score of 1.95.
As for ATCGAAAGGTCGACGCGGTGAGTATACACCGTTT, the figure is 3.04; as for CGAACTACGTCATCCAGGACAGTGAATACATTGA, 0.17.
The value for TCGTGTAGGTTACGGGGGCATTCAGGGATGAAGA was 4.42.
As for ACTCGGTGGACAAAGGTCAGAGCTACGCCAGTGA, the PBM binding z-score came out at 2.91.
On to TCTCGGAGGAAACGAAAGGTCAGAGCTCGACATC, for which the PBM binding z-score was found to be 2.44.
CGTCCAAGGTCTAGGTCAGTGAAAGAGACTCGAA: the PBM binding z-score stood at 0.105.
Take CGTCCAAGGTCAAAGGTCAATGAAGAGATGACGG: the PBM binding z-score is 7.06.
The sequence TAGCCTAGGTCATGCGGCCCAGTATAGTGTCGGC registered a PBM binding z-score of 1.77.
Turning to TAGCCTAGGTTATGGGCCAGTATACCACGCGAAC, the PBM binding z-score is -0.0238.
Consider CCGAATAGGTTACGAGGGGGCATTCAGTGCGAAT, for which the PBM binding z-score was found to be 5.89.
Regarding CCTTAGGGGTCAAGGTTATAGCACGGGTGGTACG, the PBM binding z-score was 6.11.
For the sequence CGAACTAGGTCACCCAGGACAGTGAATACATTGA, the PBM binding z-score amounted to 4.43.
Sequence GGAACGAGGGCAAAGTTCATAGCATCTGTCGACG came in with a PBM binding z-score of 5.05.
As for ATATGTAGGTTACATCCGGGTCATCCAGGCTATG, the figure is 4.14; as for CCTCGGAGGACAACAGGAGGTCATAGCTGCCAGA, 3.57; as for GTTACAGGGTCAAGGCCAGAGTACGCGTATTGAT, 4.45.
In turn, TAGCCTAGGTCATGCGGGCCAATATAGTGTCGGC gave a PBM binding z-score of 3.64.
CGTCCAAGGTCAAGGTCAATGAAAGAGACTCGAA had a PBM binding z-score of 5.07.
Regarding TAGCCTAGGTCATTCAGGGGCCACTATAGAAAGC, the PBM binding z-score turned out to be 3.95.
In the case of TTGCCAAGGTGAAAGGTCGTTGATGCACGCCTTG, the PBM binding z-score worked out at 3.23.
In turn, GCTGCTAGGTCAACTGATGGTCATCTAAAGCTCG registered a PBM binding z-score of 2.28.
The value for TTACCAAGGTGAAAGGTCGTTGCTGCACGCCTTG was 3.19; that for CGTCCAAAGTCAAAGGTCAGTGAAGAGATGACGG was 3.16; that for AATACAGGGTCATCTTAGGCCAGAGTACGCACAG was 5.31.
In turn, AGTCAAAGTTCATCTAGGTAACATAAGATATGCT showed a PBM binding z-score of 5.33.
In the case of CCGAGTTGGTCAAGGTCACACACGCTATAGGTAC, the PBM binding z-score came to 4.7.
For the sequence CATACAGGGTCGGCTAGGCCAGAGTAGGGACGGC, the PBM binding z-score is 0.863.
For the sequence TCTTGTAGATCGATAGAGGTTAAGAAAGTGCGCT, the PBM binding z-score is 1.45.
In turn, ATATGTAGGTTAAGCGTCATTCAGGTTGGTTCGC registered a PBM binding z-score of 0.888.
CGTCCAAGGTCACGGTCAGTGAAAGAGACTCGAA: the PBM binding z-score is 5.13.
The sequence CCTACGGGGCCACGAAAGGTCATTGATTCAGTGA came in with a PBM binding z-score of 5.53.
With TTACCAAGGTCAAGGTCGTTGATCCCTCTGTAGA, the PBM binding z-score worked out at 5.5.
Turning to CGTCAAAGTCCAAGGTAACGTAACAGAAAGCAGC, the PBM binding z-score was -0.137.
Sequence CCTACTGGGCCACGAAAGGCCATTGATTCAGTGA returned a PBM binding z-score of -0.147.
In turn, CAAAATAGGTCACAGAGGTCAAAGTCCGTGCGTA came in with a PBM binding z-score of 8.21.
On to ATCGAAAGGTCGACCAGGTGAGTATACACCGTTT, for which the PBM binding z-score amounted to 3.73.
For CCTGCGAGGTCATGGTCAGCTAATCTACAGTATG, the PBM binding z-score came to 5.17.
The value for ATCGAAAGGTCGAAGGTGCGTATACCCACCCGAA was 2.58.

The values are drawn from the supplement of paper PMC6555819.
